Assay results from PubChem BioAssay (NCI).
Compounds without any hit were thinned out: in the full panel of roughly 79,000, 15% have a hit. A number with no mark means an inactive call. Active and inactive are the calls of the source. No stated cut-off is given here; in the data, active means growth inhibition above about 70%; inactive means the rest.

Legend:
[1] = NCI Yeast Anticancer Drug Screen. Data for the rad50 strain (AID 155);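 further: 0% = growth of vehicle-only cultures of the same strain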; settings: S. cerevisiae rad50 strain growth inhibition, active compounds read high
How it was run: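 Inhibition values express reduced yeast growth in compound-treated cultures relative to vehicle-treated controls.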

[2] = NCI Yeast Anticancer Drug Screen. Data for the mec2-1 strain (AID 157); settings: S. cerevisiae mec2-1 strain, active compounds read high
How it was run: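 Test agents were screened against the mec2-1 yeast strain, with defined DNA repair or cell cycle alteration. Growth was scored as inhibition against vehicle-only controls.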

[3] = NCI Yeast Anticancer Drug Screen. Data for the sgs1 mgt1 strain (AID 161);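 further: 0% = growth of cultures given vehicle only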; settings: S. cerevisiae sgs1 mgt1 strain, active compounds read high
How it was run: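 Read-out: growth inhibition vs vehicle controls. Cells: mutant yeast strain deficient in DNA damage repair.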

[4] = NCI Yeast Anticancer Drug Screen. Data for the cln2 rad14 strain (AID 165);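 further: 0% = growth equal to vehicle treated cultures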; settings: S. cerevisiae cln2 rad14 strain, active compounds read high
How it was run: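 Growth of compound-exposed yeast (cln2 rad14 genotype) measured and expressed as inhibition relative to vehicle.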

[5] = NCI Yeast Anticancer Drug Screen. Data for the bub3 strain (AID 167); settings: S. cerevisiae bub3 mutant strain, active compounds read high
How it was run: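 Steps: expose the mutant yeast strain to compound; grow alongside vehicle-treated cultures; measure growth; express inhibition against the vehicle cultures.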

[6] = NCI Yeast Anticancer Drug Screen. Data for the mlh1 rad18 strain (AID 175); settings: S. cerevisiae mlh1 rad18 strain growth inhibition, active compounds read high
How it was run: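 In this whole-cell yeast screen, a strain with altered DNA damage repair is challenged with compound, and its growth is measured against matched vehicle-treated controls.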

[7] = at 5.0 µM (retest, dose inferred, filed as 0.5)
[8] = at 50.0 µM (retest, dose inferred, filed as 5.0)

SMILES | growth inhibition [1, 7] | growth inhibition [1, 8] | growth inhibition ([1]; at 50.0 µM) | growth inhibition [2, 7] | growth inhibition [2, 8] | growth inhibition ([2]; at 50.0 µM) | growth inhibition [3, 7] | growth inhibition [3, 8] | growth inhibition ([3]; at 50.0 µM) | growth inhibition [4, 7] | growth inhibition [4, 8] | growth inhibition ([4]; at 50.0 µM) | growth inhibition [5, 7] | growth inhibition [5, 8] | growth inhibition ([5]; at 50.0 µM) | growth inhibition [6, 7] | growth inhibition [6, 8] | growth inhibition ([6]; at 50.0 µM)
COc1cc(C2c3cc4c(cc3[C@@H](Nc3cccc(O)c3)C3COC(=O)[C@H]23)OCO4)cc(OC)c1O (some centres not stated) | 96% (active) | 97% (active) | 85% (active) | 96% (active) | 98% (active) | 90.7% (active) | 28% | 97% (active) | 88.5% (active) | 33% | 90% (active) | 88.8% (active) | 21% | 93% (active) | 87.7% (active) | 94% (active) | 97% (active) | 87% (active)
Cc1cc2nc(-c3ccccc3[N+](=O)[O-])[nH]c2cc1C | -3% | 20% | 21.6% | -7% | 7% | -0.15% | -6% | 61% | 41.1% | -3% | -1% | -73.7% | 6% | 55% | 16.3% | 2% | 56% | 3.2%
C=C(Br)COc1ccc2c(C)cc(=O)oc2c1 | 38% | 39% | 67.5% | 35% | 32% | 25.7% | 42% | 47% | 75.2% (active) | 38% | 32% | 36% | 45% | 43% | 68.8% | 49% | 51% | 49.8%
COc1cc(OC)c(C(=O)[O][Sn]([c]2ccccc2)([c]2ccccc2)[c]2ccccc2)cc1OC | 100% (active) | 98% (active) | 98.4% (active) | 100% (active) | 100% (active) | 96.3% (active) | 99% (active) | 99% (active) | 97.3% (active) | 99% (active) | 99% (active) | 90.5% (active) | 96% (active) | 99% (active) | 96.1% (active) | 99% (active) | 100% (active) | 96.7% (active)
C=CCN1CCC(OC(=O)C(O)(/C=C\CC)C2CCCC2)CC1 (configuration not stated) | 19% | 61% | 68.8% | 13% | 40% | 48.9% | 37% | 63% | 70.2% (active) | 17% | 75% (active) | 62.8% | 12% | 83% (active) | 61.6% | 7% | 67% | 59.5%
N#C/C(=C\c1cc(Cl)cc(Cl)c1O)C(/C(C#N)=C/c1cc(Cl)cc(Cl)c1O)c1ccc2c(c1)OCO2 (configuration not stated) | 64% | 98% (active) | 90.8% (active) | 48% | 99% (active) | 93.5% (active) | 75% (active) | 100% (active) | 93.2% (active) | 44% | 97% (active) | 91.8% (active) | 74% (active) | 99% (active) | 92.1% (active) | 80% (active) | 99% (active) | 90.8% (active)
O=c1oc2c3ccc4ccccc4c3n(CCCN3CCCCC3)c2c2ccccc12 | 81% (active) | 81% (active) | 54.4% | 17% | 17% | 82.8% (active) | 35% | 35% | 87.4% (active) | 27% | 27% | 76% (active) | -4% | -4% | 84.8% (active) | -13% | -13% | 87.3% (active)
O=C(O)CN(CCN1CC(=O)OC(=O)C1)CCN1CC(=O)OC(=O)C1 | 4% | 61% | 89.9% (active) | -1% | 49% | 88.5% (active) | 8% | 29% | 86.5% (active) | -8% | 46% | 70.5% (active) | 4% | 88% (active) | 72.5% (active) | 8% | 41% | 84.3% (active)
C=Nc1ccc2ccccc2c1Cc1c(O)ccc2ccccc12 | 7% | 99% (active) | 97.2% (active) | 12% | 99% (active) | 97.2% (active) | 8% | 99% (active) | 97.4% (active) | -8% | 99% (active) | 96.5% (active) | 1% | 99% (active) | 97.5% (active) | 11% | 99% (active) | 96.7% (active)
CC(C)CCOC(=O)Nc1cccc(Cl)c1 | 2% | 76% (active) | 62.1% | -4% | 11% | 12.8% | 0% | 36% | 66.2% | 1% | -8% | 13.2% | 47% | 17% | -0.75% | 4% | 33% | 44%
CCCCN(CCCC)CN1C(=O)/C(=C/c2ccc(NC(C)=O)cc2)NC1=S | 7% | 62% | 78% (active) | -7% | 64% | 79.6% (active) | -1% | 64% | 79.9% (active) | -2% | 63% | 79.8% (active) | -15% | 53% | 72.7% (active) | -3% | 79% (active) | 86.2% (active)
Cc1cc(Cl)cc2c1NC(=O)C2(O)C(C)C(=O)c1ccc(Cl)cc1 (configuration not stated) | -2% | 63% | 99.4% (active) | -1% | 71% (active) | 98.5% (active) | 11% | 77% (active) | 99.5% (active) | -1% | 99% (active) | 99.1% (active) | -4% | 99% (active) | 99.5% (active) | -5% | 77% (active) | 98.8% (active)
Clc1ccc(CNc2ccc(Br)cc2)cc1 | 0% | 82% (active) | 94.5% (active) | 3% | 93% (active) | 85.5% (active) | 4% | 94% (active) | 95.8% (active) | -9% | 80% (active) | 82.2% (active) | 3% | 86% (active) | 85.2% (active) | -1% | 91% (active) | 87.7% (active)
COC(=O)c1ccc(OCCC(=O)CCl)cc1 | 0% | 56% | 99.5% (active) | 1% | 52% | 99.8% (active) | 3% | 55% | 99.7% (active) | 4% | 31% | 69.1% | 11% | 67% | 99.6% (active) | 2% | 72% (active) | 97.8% (active)
COc1cccc2c1C(=O)c1c(O)c3c(c(O)c1C2=O)C[C@@](O)(C(=O)CO)C[C@@H]3OC1CC(N)CC(C)O1 (some centres not stated) | 81% (active) | 98% (active) | 89.3% (active) | 24% | 98% (active) | 90.4% (active) | 61% | 99% (active) | 90.1% (active) | 63% | 98% (active) | 85% (active) | 76% (active) | 99% (active) | 88.9% (active) | 69% | 97% (active) | 92% (active)
O=C(O)c1c([N+](=O)[O-])cc(C(F)(F)F)cc1[N+](=O)[O-] | -20% | 6% | -1.7% | 0% | 13% | 4.3% | 1% | 11% | 14.9% | 9% | 43% | -29.6% | 1% | 10% | -3.55% | 43% | 9% | 29%
CN(C)N=Nc1c(-c2cccs2)n[nH]c1C(F)(F)F | 98% (active) | 99% (active) | 99.4% (active) | 99% (active) | 100% (active) | 99.8% (active) | 100% (active) | 100% (active) | 99.6% (active) | 99% (active) | 99% (active) | 99.5% (active) | 99% (active) | 99% (active) | 99.5% (active) | 99% (active) | 99% (active) | 99.6% (active)
[O-]c1c2cc(-[n+]3c(-c4ccccc4)cc(-c4ccccc4)cc3-c3ccccc3)cc1CO[C@@H](c1ccccc1)[C@H](c1ccccc1)OCCOCCO[C@@H](c1ccccc1)[C@H](c1ccccc1)OC2 | 97% (active) | 95% (active) | 87.5% (active) | 98% (active) | 95% (active) | 91.4% (active) | 98% (active) | 97% (active) | 88.4% (active) | 95% (active) | 97% (active) | 88.6% (active) | 97% (active) | 72% (active) | 89% (active) | 98% (active) | 94% (active) | 29.6%
CC1=C(C(=O)Nc2ccccc2)C(c2cc(Cl)cc(Cl)c2)C(C(=O)Nc2ccccc2)=C(C)N1 | 2% | 2% | 87% (active) | 19% | 19% | 85.5% (active) | 11% | 11% | 83% (active) | 5% | 5% | 63.1% | -11% | -11% | 63.4% | -4% | -4% | 74.1% (active)
